Activity calls are given as the source filed them. Calls come from the whole dose curve.
Each compound was assayed against Thyroid hormone receptor beta (Homo sapiens) (UniProt P10828) (assay: Secondary Confirmation Assay for Inhibitors of the Interaction of Thyroid Hormone Receptor and Steroid Receptor Coregulator 2, Texas Red Fluoroprobe). Settings: TRb LBD / Texas Red SRC2 peptide fluorescence polarization.
Excerpt: NIH Molecular Libraries Probe Production Network [MLPCN] NIH Chemical Genomics Center [NCGC] MLPCN Grant: DK058080 Assay Provider: R. Kip Guy, St. Jude Children's Research Hospital NCGC Assay Overview: Thyroid receptor (TR) regulates many homeostatic processes including basal metabolism, cardiovascular function, body weight, and lipid trafficking. TR modulators are potential therapeutics for obesity and hyperlipidemias but current thyroid analogs have undesirable side effects, particularly cardiac stimulation. To identify inhibitors that specifically prevent the interaction of TR with the steroid receptor coregulator 2 (SRC2), a fluorescence polarization assay was screened (Arnold et al., 2006). This assay detects the interaction of the ligand-binding domain of human TRb with a Texas Red labeled SRC2 peptide, corresponding to a 20 amino acid region of the nuclear receptor interaction domain. Small molecule inhibitors that block the interaction of TR and SRC2 are detected by a decrease in fluorescence polarization.
NCGC Assay Protocol Summary: Twenty uL/well 0.6 uM TRb and 20 nM Texas Red labeled SRC2-2 in protein buffer (20mM Tris hydrochloride, pH 7.4, 100mM NaCl, 10% glycerol, 1mM EDTA, 0.01% NP-40, 1mM DTT, 1uM T3 and 4% DMSO) was dispensed into black solid 384-well plates (Costar 3710) using a Biomek FX (Beckman Coulter) liquid handling system. Following transfer of 260 nL compound (ranging from 7 nM to 130 uM), the plates were incubated 3 hr at ambient temperature. The plates were read by an Envision (Perkin Elmer) to detect fluorescence polarization of SRC2 Texas Red (555 nm excitation and 632 nm emission). Arnold, L. A.; Estebanez-Perpina, E.; Togashi, M.; Shelat, A.; Ocasio, C. A.; McReynolds, A. C.; Nguyen, P.; Baxter, J. D.; Fletterick, R. J.; Webb, P.; Guy, R. K. A high-throughput screening method to identify small molecule inhibitors of thyroid hormone receptor coactivator binding. Sci STKE 2006, p 13.

Chain of Thyroid hormone receptor beta (Homo sapiens) (P10828 whole entry, looked up, the tested form may be a part): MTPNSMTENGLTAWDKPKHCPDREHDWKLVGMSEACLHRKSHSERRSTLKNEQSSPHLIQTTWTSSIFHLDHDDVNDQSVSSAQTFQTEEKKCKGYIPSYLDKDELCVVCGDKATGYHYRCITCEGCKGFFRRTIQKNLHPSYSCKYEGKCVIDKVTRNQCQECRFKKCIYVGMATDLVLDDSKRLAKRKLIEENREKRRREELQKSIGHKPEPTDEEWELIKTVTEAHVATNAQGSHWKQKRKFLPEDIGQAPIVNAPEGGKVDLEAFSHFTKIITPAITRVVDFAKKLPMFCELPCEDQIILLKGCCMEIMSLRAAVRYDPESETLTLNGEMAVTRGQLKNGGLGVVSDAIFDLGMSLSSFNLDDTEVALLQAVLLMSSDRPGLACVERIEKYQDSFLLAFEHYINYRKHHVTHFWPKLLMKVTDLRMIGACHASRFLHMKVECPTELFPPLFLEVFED

| Structure (SMILES) | outcome | Potency |
| --- | --- | --- |
| O=C(COC(=O)c1cc([N+](=O)[O-])ccc1Cl)NC1C2CC3CC(C2)CC1C3 (stereo not given) | inactive |  |
| CS(=O)(=O)c1ccc(C(=O)OCC(=O)N2CCN(Cc3ccccc3)CC2)cc1[N+](=O)[O-] |  | 15.3 µM (active) |
| CS(=O)(=O)c1ncc(C(=O)OCC(=O)NC2C3CC4CC(C3)CC2C4)cn1 (stereo not given) |  | 3.2 µM (active) |
| O=C(COC(=O)c1cccc([N+](=O)[O-])c1Cl)NC1C2CC3CC(C2)CC1C3 (stereo not given) | inactive |  |
| CS(=O)(=O)c1ccc(C(=O)OCC(=O)Nc2cc(C(F)(F)F)ccc2Cl)cc1[N+](=O)[O-] | inactive |  |
| CS(=O)(=O)c1ccc(C(=O)OCC(=O)N2CCN(CCC3CCCCC3)CC2)cc1[N+](=O)[O-] |  | 7.6 µM (active) |
| CS(=O)(=O)c1ccc(C(=O)OCC(=O)N2CCC(c3ccccc3)CC2)cc1[N+](=O)[O-] |  | 6.2 µM (active) |
| CS(=O)(=O)c1ccc(C(=O)OCC(=O)N2CC(=O)Nc3ccccc32)cc1[N+](=O)[O-] |  | 3.8 µM (active) |
| CC(OC(=O)c1ccc(S(C)(=O)=O)c([N+](=O)[O-])c1)C(=O)NC1C2CC3CC(C2)CC1C3 (stereo not given) |  | 1.4 µM (active) |
| CS(=O)(=O)c1ccc(C(=O)OCC(=O)NCC2CCCO2)cc1[N+](=O)[O-] (stereo not given) | inactive |  |
| CS(=O)(=O)c1ccc(C(=O)OCC(=O)NC(=O)NC2CCCCC2)cc1[N+](=O)[O-] |  | 19.1 µM (active) |
| CS(=O)(=O)c1ccc(C(=O)OCC(=O)N2CCNc3ccccc32)cc1[N+](=O)[O-] |  | 1.1 µM (active) |
| N#Cc1ncc(C(=O)OCC(=O)NC2C3CC4CC(C3)CC2C4)cn1 (stereo not given) | inactive |  |
| C[S+](=O)([O-])c1ccc(C(=O)OCC(=O)N2CCN([S+](C)(=O)[O-])CC2)cc1[N+](=O)[O-] | inactive |  |
| CCN(CC)C(=O)COC(=O)c1ccc(S(C)(=O)=O)c([N+](=O)[O-])c1 |  | 41.3 µM (active) |
| CC(=O)c1cccc(NC(=O)C(C)OC(=O)c2ccc(S(C)(=O)=O)c([N+](=O)[O-])c2)c1 (stereo not given) |  | 50.9 µM (active) |
| CCN1CCN(C(=O)COC(=O)c2ccc(S(C)(=O)=O)c([N+](=O)[O-])c2)CC1C (stereo not given) | inactive |  |
| Cc1cc(C(=O)OCC(=O)NC(=O)C2CCCCC2)ccc1[N+](=O)[O-] | inactive |  |
| CS(=O)(=O)c1ccc(C(=O)OCC(=O)N2Cc3ccccc3C2)cc1[N+](=O)[O-] |  | 3 µM (active) |
| CS(=O)(=O)c1ccc(-c2nc(C(=O)NC3C4CC5CC(C4)CC3C5)cs2)cc1[N+](=O)[O-] (stereo not given) |  | 10.1 µM (active) |
| CS(=O)(=O)c1ccc(C(=O)OCC(=O)NC(=O)C2CCCCC2)cc1[N+](=O)[O-] |  | 1.4 µM (active) |
| CS(=O)(=O)c1ccc(-c2nnc(-c3ccccc3)o2)cc1[N+](=O)[O-] | inactive |  |
| CS(=O)(=O)c1ccc(C(=O)OCC(=O)NC2C3CC4CC(C3)CC2C4)cc1[N+](=O)[O-] (stereo not given) |  | 1.6 µM (active) |
| CCN1CCN(C(=O)COC(=O)c2ccc(S(C)(=O)=O)c([N+](=O)[O-])c2)C(C)C1 (stereo not given) | inactive |  |
| CS(=O)(=O)c1ccc(C(=O)OC(C(=O)NC2C3CC4CC(C3)CC2C4)c2ccccc2)cc1[N+](=O)[O-] (stereo not given) |  | 3.9 µM (active) |
